# Bioassay records as filed in PubChem.
# An excerpt weighted towards active compounds, which were near 18% of everything screened.
# DT40 TDP1 CPT: growth inhibition of DT40 Tdp1-/-;hTDP1 cells with camptothecin (screen for TDP1 inhibitors); chicken DT40 Tdp1-/-;hTDP1 cells + 20 nM CPT, ATP luminescence, 48 h; Potency, µM (doses to about 46.2 µM), for inactives: top-dose activity change, negative = growth inhibition, usual class: inhibitors; actives 12% (n = 420,000); AID 686979; further: nearly all actives have a fitted effect of over 55% in size
#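 Cell growth measured by CellTiter-Glo luminescence after a minimum 48 h, 37 C compound exposure with 20 nM CPT in Tdp1-knockout DT40 cells stably expressing hTDP1, seeded 400/well; qHTS titration format.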
# DT40 TDP1 no CPT: qHTS for Inhibitors of human tyrosyl-DNA phosphodiesterase 1 (TDP1): qHTS in cells in absence of CPT; actives 15% (n = 420,000); DT40 Tdp1-/- hTDP1 cells, no CPT, ATP luminescence, 48 h; AID 686978, 2013; Potency, µM (top dose mostly 46.2 µM), inactives show at the highest dose activity change, negative = growth inhibition, hits mostly inhibitors; further: nearly all actives have a fitted effect of over 55% in size
#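 Luminescent ATP content (CellTiter-Glo) served as the growth readout. Knockout chicken DT40 cells expressing human TDP1 were exposed to compounds without camptothecin for a minimum 48 hr at 37 °C.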
# KAT2A inh: GCN5L2 (KAT2A) acetyltransferase inhibition; Q92830; actives 0.21% (n = 390,000); Potency, µM (doses to about 58.9 µM), for inactives: at the top dose activity change, negative = inhibition, usual class: inhibitors; GCN5L2 HAT assay, ThioGlo1 CoA-SH fluorescence
#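 Titration-based screen in which CoA formation is detected via maleimide probe ThioGlo1 (50uM) turning fluorescent on thiol reaction; substrates H3(1-25) 75uM and acetyl-CoA 70uM, GCN5L2 20nM, 20 min incubation at room temperature.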
# TDP1 inh: TDP1 (human) enzyme inhibition. recombinant TDP1, AlphaScreen DNA substrate cleavage. actives 0.28% (n = 350,000). Potency, µM (doses to about 130 µM), for the others: at the highest dose activity change, negative = inhibition, most hits filed as inhibitors; further: nearly all actives have a fitted effect of over 40% in size
# Target sequence (Q9NUW8 whole entry, looked up): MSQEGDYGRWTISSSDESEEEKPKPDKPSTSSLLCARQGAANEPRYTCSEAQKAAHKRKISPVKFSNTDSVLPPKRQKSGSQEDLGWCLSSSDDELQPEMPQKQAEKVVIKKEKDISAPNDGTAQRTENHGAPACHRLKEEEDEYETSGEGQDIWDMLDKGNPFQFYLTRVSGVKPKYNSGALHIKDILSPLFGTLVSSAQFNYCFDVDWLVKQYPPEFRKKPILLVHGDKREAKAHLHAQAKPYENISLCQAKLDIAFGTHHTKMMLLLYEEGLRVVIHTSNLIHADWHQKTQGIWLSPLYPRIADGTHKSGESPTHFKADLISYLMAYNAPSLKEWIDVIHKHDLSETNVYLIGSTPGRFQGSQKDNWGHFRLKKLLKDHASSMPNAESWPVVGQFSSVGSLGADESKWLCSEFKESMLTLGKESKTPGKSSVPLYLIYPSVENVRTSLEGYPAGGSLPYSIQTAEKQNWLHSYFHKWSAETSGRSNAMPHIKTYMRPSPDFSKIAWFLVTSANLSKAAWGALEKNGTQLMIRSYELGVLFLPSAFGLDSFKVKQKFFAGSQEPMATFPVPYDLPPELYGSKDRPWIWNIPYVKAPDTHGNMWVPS
#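 Signal: AlphaScreen proximity between streptavidin donor and anti-FITC acceptor beads on intact substrate. Reaction: Tdp1 1 nM, substrate 15 nM final, 5 min RT after 15 min compound preincubation.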
# PLK1 PBD inh: PLK1 (human) polo-box domain binding inhibition; Potency, µM, for inactives: max response, negative = inhibition, hits mostly inhibitors; actives 2.8% (n = 360,000); Plk1 PBD binding of FITC phosphopeptide, fluorescence polarization; P53350; further: series mostly up to about 57 µM; nearly all actives have a fitted effect of over 65% in size
# VDR inh: vitamin D3 receptor (human) inhibition; AID 504847; P11473; actives 0.93% (n = 400,000); Potency, µM, for inactives: max response, negative = inhibition, actives largely listed as inhibitors; VDR-SRC2-3 peptide fluorescence polarization, 2 h
#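 Reagent solutions, kept cold and dark, are dispensed first; compounds are then pinned in at 23 nl, plates briefly spun, and incubated 2 h at ambient temperature. Inhibition of VDR–SRC2-3 peptide binding is read by fluorescence polarization.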
# The depositor's hits bear a star; ? = inconclusive; nt = no result given; [ ] = remark or other dose. The call rests on the fitted dose curve; in most records, active means well fitted curve in the direction sought with a large enough effect; inconclusive means small, poorly fitted or top-dose-only effect, or another doubt; inactive means no such curve, though single readings can be large; an effect the other way counts as inactive or inconclusive. On the % scale 0 is the no-effect control and ±100 the full control effect; potency means the concentration at half of the fitted maximal effect.
SMILES,DT40 TDP1 CPT,DT40 TDP1 no CPT,KAT2A inh,TDP1 inh,PLK1 PBD inh,VDR inh
O=[N+]([O-])c1cccc(COc2cccc(CN3CCCCC3)c2)c1,-12%,-15%,nt,nt,-6%,-15%
Cc1cccc(NC(=S)N(CCN2CCOCC2)Cc2cc3cc4c(cc3[nH]c2=O)OCO4)c1,-4%,?,-2%,-7%,-8%,-17%
Nc1nc(SCC(=O)N2CCCC2)[nH]c(=O)c1-c1ccccc1,?,26µM*,-20%,0%,6.7µM*,0%
CN1CCN(S(=O)(=O)c2ccc(NC(=O)c3ccc(F)cc3Cl)cc2)CC1,-2%,-1%,-13%,2%,0%,15%
CC(C)CC1Nc2ncnc(N3CCN(c4ccccc4)CC3)c2N(Cc2ccccc2)C1=O (centres undefined),16µM*,15µM*,-19%,nt,-16%,5%
COc1ccc(-c2nc(C(N)=O)c3[nH]c(=O)n(-c4ccccc4OC)c3n2)c(OC)c1,?,16µM*,-2%,4%,-1%,7%
COCCN(Cc1ccccc1)C(=O)C1CCN(C(=O)Nc2ccccc2)CC1,4%,-1%,-1%,-2%,5%,1%
CCCCC(NC(=O)COc1cc2c(c3oc(=O)cc(C)c13)CCC(C)(C)O2)C(=O)O (centres undefined),-11%,-6%,35µM*,nt,-11%,10%
CCCCCCCCCCCCCCCCn1cc[n+](C)c1,0.46µM*,0.46µM*,-4%,1%,-18%,11%
O=C(C[n+]1cccc(Br)c1)c1ccc(F)cc1,-4%,0%,nt,nt,nt,nt
CN(C)C(=O)CNc1ccn2nc(-c3cccc(Cl)c3)cc2n1,23µM*,18µM*,nt,nt,-11%,nt
Cc1ccc(-n2c(=O)[nH]c3c(C(N)=O)nc(-c4ccc(C)o4)nc32)cc1,9.2µM*,13µM*,-2%,-6%,-13%,8%
COc1ccc(N(C(=O)CNC(=O)c2ccco2)C(C(=O)NCC2CCCO2)c2ccccc2)cc1 (centres undefined),14%,5%,-4%,9%,-6%,-11%
CCSc1nc(=S)cc(C)[nH]1,?,21µM*,5%,6%,27µM*,79µM*
CC(=O)Nc1ccc2nc(-c3ccco3)[nH]c2c1,-16%,-10%,-3%,-3%,-11%,-25%
CCOC(=O)c1oc2ccccc2c1NC(=O)c1ccccc1OC,?,?,101%,-3%,0%,2%
Cc1ccc(C(C)NC(=S)NCc2ccc(F)cc2)c(C)c1 (centres undefined),21µM*,16µM*,-3%,2%,4%,-3%
CC(=O)c1ccc(OCCNS(=O)(=O)c2ccc(-n3cnnn3)c(C)c2)cc1,13µM*,?,-4%,-3%,-21%,-9%
CC1=C(C(=O)N2CCCCCC2)CC(CC(=O)NCCCCc2ccccc2)C(=O)N1Cc1ccccc1 (centres undefined),18µM*,21µM*,nt,nt,0%,nt
Cc1cccc(C)c1NC(=O)c1cc(S(=O)(=O)N2CCc3ccccc3C2)ccc1F,18µM*,?,-2%,10%,nt,17%
Cc1nnc(N/N=C\c2ccc(-c3cccc(C(=O)O)c3)o2)n1N,?,-6%,-10%,50µM*,-7%,-17%
c1ccc(N(c2ccccc2)c2nc(N3CCOCC3)nc(N3CCOCC3)n2)cc1,nt,nt,-7%,3%,nt,nt
CN1CCN(S(=O)(=O)c2ccc(N3CCN(C(=O)c4ccccc4)CC3)nc2)CC1,-5%,?,3%,-1%,-4%,0%
Cc1[nH]c2ccccc2c1SCC(=O)N1CCCCCC1,-17%,-1%,-2%,7%,-1%,?
Cc1cc(C2=NNC(=NC3CC3)SC2)c(C)n1-c1ccccc1F,16µM*,21µM*,-9%,-2%,27µM*,?
SMILES,DT40 TDP1 CPT,DT40 TDP1 no CPT,KAT2A inh,TDP1 inh,PLK1 PBD inh,VDR inh
Cc1cccc(N2CCN(C(=O)CN3CCSc4ccccc43)CC2C)c1 (centres undefined),nt,nt,1%,10%,nt,4%
CCn1c(C)cs/c1=N\C(=S)Nc1ccccc1C,?,?,-25%,11%,-9%,-9%
Cc1cccc(Cc2cnc(NC(=O)C3Cc4ccc(C)cc4C(=O)O3)s2)c1 (centres undefined),nt,nt,-4%,3%,nt,2%
CCOc1ccc(NC(=O)CSc2oc(-c3cccs3)nc2S(=O)(=O)c2ccc(Cl)cc2)cc1,18µM*,13µM*,-6%,6%,nt,-1%
Cc1c(C(=O)N2CCN(c3ccccn3)CC2)oc2c1C(=O)CC(C)(C)C2,?,?,-2%,3%,3%,-23%
COc1cc(OC)cc(C(=O)Nc2cc(-c3nc4ccccc4[nH]3)ccc2C)c1,nt,nt,-17%,8%,nt,19%
O=c1cc(-c2ccc3c(c2)OCCO3)oc2ccc(Cl)cc12,?,?,8%,-2%,-5%,-27%
CCCc1nc2ccc(C)cn2c1Cc1ccccc1,?,?,nt,nt,3%,nt
O=C(NC1CCCCC1)C(c1ccc(F)cc1)N(CCc1ccccc1)C(=O)CN1C(=O)c2ccccc2S1(=O)=O (centres undefined),3.7µM*,5.8µM*,-4%,4%,-2%,-12%
CC(CCc1ccccc1)NC(=O)COC(=O)C(CCC(N)=O)NC(=O)c1ccc(F)cc1 (centres undefined),1%,-2%,-3%,-3%[56.1 µM],-5%,-2%
Cc1ccc(S(=O)(=O)Nc2ccc3nc(-c4ccc(F)cc4)oc3c2)cc1,?,?,-12%,3%,nt,2%
Cc1cc(C)c2cc(C#N)c(NCCNC(=O)c3ccncc3)nc2c1,?,-26%,nt,nt,-4%,nt
O=C1C=CC(=O)N1N(c1ccccc1)c1ccccc1,10µM*,21µM*,-6%,8%,4.7µM*,13µM*
Cc1cc(C)cc(NC(=O)CSc2nc3c(oc4ccccc43)c(=O)n2-c2ccccc2F)c1,?,-2%,-6%,2%,nt,7%
O=C(/C=C/c1cn(CC(O)CN2CCCCCC2)c2ccccc12)c1ccccc1 (centres undefined),?,23µM*,-16%,3%,nt,4%
COC(=O)c1ccc(OCC2NCCc3cc(OC)c(OC)cc32)cc1 (centres undefined),?,?,2%,-4%,-5%,-13%
COC(=O)N/N=C/c1cn(CCOc2ccc(OC)cc2)c2ccccc12,?,?,-6%,nt,2%,2%
